# Source: the supplement of paper PMC6555819
# Experiments:
# Test in all cases: PBM binding z-score (relative to random genomic background probes); higher = stronger binding; sequences stand for … in GC…GCGATTGACAGCGTAGAATGAAGG
# [1] = test system: RARb homodimer (NR concentration 270 nM)
# Outline: (§1)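 Random background probes are the reference for binding z-scores. These scores derive from regression-normalized fluorescence on custom Agilent 4×180K protein-binding microarrays incubated 1 h with ligand-free nuclear receptor dimers. Binding was detected with antibodies against each partner (one per run).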
# [2] = test system: RARg:RXRa (NR concentration 270 nM, RXRa partner concentration 90 nM)
# Outline: as §1
# [3] = test system: RARg homodimer (NR concentration 270 nM)
# Outline: as §1
# [4] = test system: RXRa DBDmut IVT, anti-RXR (DBD mutation: RXRa K156A/R161A, NR concentration 90 nM)
# Outline: as §1
# [5] = test system: RXRa homodimer (NR concentration 180 nM)
# Outline: as §1
# [6] = test system: THRa:RXRa (NR concentration 90 nM, RXRa partner concentration 90 nM)
# Outline: as §1
# [7] = test system: THRa homodimer (NR concentration 90 nM)
# Outline: as §1
# [8] = test system: VDR:RXRa (NR concentration 270 nM, RXRa partner concentration 90 nM)
# Outline: as §1
# [9] = test system: VDR homodimer (NR concentration 270 nM)
# Outline: as §1
Sequence,PBM binding z-score [1],PBM binding z-score [2],PBM binding z-score [3],PBM binding z-score [4],PBM binding z-score [5],PBM binding z-score [6],PBM binding z-score [7],PBM binding z-score [8],PBM binding z-score [9]
GCTTGTCGATCAAGGTTAAGAAAGACTAAGCTAA,0.0989,0.457,0.385,-0.057,0.794,1.68,-0.268,-0.0633,-0.484
TGAATGAGGTTAAAAATCAGGGAACGTGGCGTCG,0.129,1.38,0.835,1.26,2.24,1.67,-0.0675,0.855,0.4
CCTACTGGGCAAAAGGTCATTGATTCCAATGCTC,4.53,5.81,5.23,0.966,6.04,3.09,0.51,4.44,1.72
CGAACTGGGTCAGAACAGGACAGTGAAGGATGAT,1.53,1.84,2.27,0.00591,1.26,3.55,-0.0909,0.685,0.0814
CTTCGGAGGACAACAGGAGGTCAGAGCTGCCAGA,3.55,3.73,3.57,0.619,2.19,2.97,1.1,2.12,1.45
CCGACTGGGGCAGAAAGGTTTCCATACCATCCGG,0.129,-0.218,0.0471,-0.768,-0.284,-1.38,-0.951,-0.642,-0.664
TCATATAGGTAAAGGTGAAAGGCGAACGATATGA,1.51,1.67,1.39,0.748,2.24,1.7,-0.314,1.14,-0.263
AGAACGAGGGCACGCTGAGCTGATAGCAGAGTAG,0.904,1.83,2.12,1.48,1.2,1.39,-0.398,0.52,0.48
CCGACTGGGGCAGAAAGGATACCATACCATCCGG,0.0502,-0.104,0.264,-1.19,-0.344,-0.682,-0.741,-0.772,-0.566
ATCGAAAGGTCGACGACGTGAGTATACACCGTTT,2.21,4.04,3.8,1.3,3.94,1.73,-0.597,2.25,0.228
CCTCCTGGGCCAAAAAGGTCATTGATGCCGATAA,4.4,4.5,3.91,0.197,4.5,3.12,0.604,4.94,2.38
ATTTCTAGGTAAAGTTCAGTGAAAGATCGATAGA,2.55,2.02,2.7,1.59,1.44,1.48,0.574,2.11,2.39
TCAGACAGGTGAAGGTACCTCAGGTACGCAGTCG,0.421,0.412,0.332,1.1,1.05,0.941,0.205,0.202,0.0555
CCGAGTAGGTTATGGGGCATTCCGGCAACGGTGA,1,0.266,0.307,-0.402,0.465,0.0973,0.142,-0.216,0.147
TCTTGTAGATCGGCAGGTTAAGAAAGCTGGCCAA,0.124,-0.0429,-0.399,0.729,0.269,0.308,-0.309,0.405,-0.0576
AGAACGAGGGCACGCTGCGTTGATAGCAGAGTAG,1.06,1.55,2.21,1.81,1.3,1.71,-0.00562,0.741,0.888
TCTTGCAGATCAAAGGTTAAGAAAGCCGAAGCCT,1.18,1.47,0.521,0.00809,3,1.26,-0.786,1.3,-0.402
TAGCCTAGGTCATGTGCCAGTATACCACGCGAAC,2.84,3.83,4.32,1.26,3.14,2.91,1.55,2.35,0.739
CCTAGCAGGCCAATCTGGGTCACTTAAGGCTTGA,2.26,1.07,1.19,-0.0983,0.84,3.93,0.596,0.526,0.132
TCATATAGGTAATACAGGTGAAGGTCGGCATCTA,2,1.13,0.974,1.69,1.46,1.31,0.829,1.62,0.817
CCTCGGAGGACAGAAGGGCAGAGCTGTCCGCTTT,0.947,0.328,0.965,-0.318,-0.72,-0.248,-1.05,-0.902,-0.623
CAAACTAGGTTAAAGGTCAAAGTCGAGCCAACCA,4.47,7.04,5.43,2.13,8.81,3.85,0.829,5.47,2.96
GCTGCTAGGTCTGGTTGGTCAGCTAACGGGTACG,0.178,-0.569,-0.564,-0.198,-0.753,-0.722,-0.243,-0.816,-0.214
CCAGACAGGTGAAAGGTAACTAAGTCTGGTACGC,0.728,1.08,0.582,-0.0522,1.99,0.784,-0.203,0.397,-0.529
TCATATAGGTAAATGCTAGGTGAAACTCCGATCT,0.638,0.657,0.3,1.3,0.917,1.65,0.67,0.855,0.32
TCGAGTTGGTTAGTCGGGGCATTCAGCCAACATA,0.0639,-0.34,-0.804,1.41,-0.355,0.331,-0.0261,0.43,0.871

Sequence,PBM binding z-score [1],PBM binding z-score [2],PBM binding z-score [3],PBM binding z-score [4],PBM binding z-score [5],PBM binding z-score [6],PBM binding z-score [7],PBM binding z-score [8],PBM binding z-score [9]
ATCTCTAGGTAAGGTTCAGTGAAAGATCGATAGA,0.959,0.973,1.03,1.35,0.69,0.888,0.39,1.33,2.32
ATCTCTAGGTAAAGATAGTTCTGTGAATGCAAAT,-0.0245,0.131,0.453,0.28,0.154,0.478,0.132,0.285,0.175
CCTAGCAGGCCCGGGTCACTCAAGCATTTCGCTT,2.02,1.96,1.46,-0.519,2.43,2.71,1.3,1.43,0.294
CCTTACGGGGCACTGACAGGTTATAGCATTTGGA,0.4,0.997,0.998,0.12,0.44,0.141,-0.73,-0.341,-0.309
TCTTGTAGATCAACAGGTGGTTAAGAAAGATCGA,-0.322,-0.241,-0.25,0.571,-0.126,-0.453,-0.243,0.266,-0.227
ACTTACGGGTCAACGAGGTTACAGCACGCGTATA,3.89,6.06,5.3,2.37,6.55,4.46,1.51,7.79,3.71
TCTAGCAGGCCAGAGGGTCACTCACGAGGTACGG,2.69,2.68,2.14,0.0334,2.44,1.61,0.0798,1.33,0.852
CGAACTAGGTCATCCAGAACAGTGAATACATTGA,2.8,4.03,4.69,2.23,2.89,2.64,1.15,2.56,1.17
TCTCGGAGGACACGTAAGGTCAGAGCTCGACATC,4.02,3.53,3.84,1.11,2.47,4.72,4.18,2.69,1.25
CGAACTAGGTCGGAACAGGACAGTGAAGGATGAT,0.127,0.399,0.643,-0.112,0.169,1.89,-0.442,-0.292,-0.102
ATCGCAAGGTCGACGAGGTGAGTATACACCGTTT,1.72,2.58,2.37,1.32,2.26,3.41,1.26,4.11,1.21
ACTCGGAAGACAAAGGTCAGAGCTACGCCAGTGA,4.33,4.5,4.21,0.211,4.56,2.57,0.0345,2.63,0.445
TTACCAAGGTGAGCTGAGGTCGTTGCTCCAACTC,1.57,0.912,0.763,0.505,1.26,4.78,2.1,4.1,1.93
ACTATTAGTTGAGACGAAGGCAACCGATAGGTTG,-0.559,-0.255,0.233,0.0754,-0.207,-0.702,-0.7,-0.504,-0.261
CCGACTGGGCCACGAAAGGTCATTGATTCAGTGA,4.83,4.59,4.35,0.758,4.99,3.87,0.668,4.05,1.78
ACAGACAGGTGAGTGAAGGTAACTCGGCTGGACG,0.0831,0.0852,0.044,-0.351,0.256,1.38,-0.708,-0.336,-0.648
CGTCCAAGGTCGTAGGAGGTCAGTGAAGACAGAT,4.07,4.63,4.14,2.43,4.36,4.89,1.61,5.47,2.85
TCTGCTAGGTCAATGATGGTCAGCTAATCTGCTA,2.75,3.45,4.62,1.11,1.89,2.59,0.321,1.32,-0.294
TCAGACAGGTGAAGGCAACTCAGGTACGCAGTCG,0.466,0.17,0.317,0.993,0.955,0.99,-0.0896,0.552,-0.101
GCTTACGGGTCACAGGTTATAGCATGAATAGAAT,2.95,5.09,4.66,2.03,5.84,2.86,0.315,3.9,0.608
CCTACTGGGCCAAAAAGGTCATTGTTGCCGATAA,4.29,4.28,3.91,0.617,4.21,2.92,0.342,4.46,2.3
TCATAGAGGTAAAGGTGAAAGTCGAACGATATGA,1.69,1.9,1.52,0.528,2.39,1.67,-0.473,0.788,-0.362
ACTAGCAGGCCAAGTTTGGGTCAATCAAACAAAG,2.11,2.43,1.43,-0.255,0.858,2.25,0.6,0.502,0.00979
CCGGGTAGGTTATGGGGCATTCAGGCAACGGTGA,1.1,0.906,0.708,-1.46,0.781,0.806,0.313,0.056,0.138
AGTCAAAGTTCACTAGGGAACGTAAGATTCAGCT,3.65,4.75,5.65,4.23,3.67,2.05,-0.852,3.85,3.23
TAGCCTAGGTCATGCTGGCCAGTATAGTGTCGGC,3.02,3.72,4.32,0.579,2.71,3.03,0.898,2.04,-0.0948
